{"source": "paper PMC8384837", "about": "“Expanding the binding specificity for RNA recognition by a PUF domain”", "assay_in_all_cases": "yeast three-hybrid, YBZ-1, SC-Leu-His + 0.5 mM 3-AT, 4 days", "conditions_in_all_cases": "tags: N-Gal4 AD-HA kept; label: inside an RPR1-promoter hybrid RNA with tandem MS2 sites; ssRNA", "key": {"PUM1 PUF domain R5-ISR": {"biological_target": "PUM1 PUF domain R5-ISR (Homo sapiens, UniProt Q14671 828-1176, C1007I;R1008S;Q1011R)", "in_short": "(§1)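 The interaction score is the logarithmic change in variant frequency from input to selection. It uses log2, with a pseudocount of 1 for absent variants, and frequencies came from PCR-amplified, Illumina-sequenced repeat regions. The libraries were Pumilio-1 PUF domains randomized at the three base-contacting residues per repeat, co-expressed with matching RNA elements in strain YBZ-1 (LexA–MS2 coat fusion, HIS3 reporter). Plating lasted four days on SC-Leu (input) or SC-Leu-His + 0.5 mM 3-AT (selection).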"}, "PUM1 PUF domain R6-FHS": {"biological_target": "T1, PUM1 PUF domain R6-FHS (Homo sapiens, UniProt Q14671 828-1176, N1043F;Y1044H;Q1047S)", "T1 sequence": "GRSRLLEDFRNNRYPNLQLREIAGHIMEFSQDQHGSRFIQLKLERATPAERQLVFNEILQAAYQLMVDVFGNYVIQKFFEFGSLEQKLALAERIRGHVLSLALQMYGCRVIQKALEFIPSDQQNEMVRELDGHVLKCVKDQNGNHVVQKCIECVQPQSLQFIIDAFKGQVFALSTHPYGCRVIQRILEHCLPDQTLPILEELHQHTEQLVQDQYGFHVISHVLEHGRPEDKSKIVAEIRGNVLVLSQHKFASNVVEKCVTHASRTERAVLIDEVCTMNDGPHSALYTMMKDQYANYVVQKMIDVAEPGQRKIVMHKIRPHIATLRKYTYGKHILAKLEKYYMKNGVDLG", "in_short": "as §1"}, "PUM1 PUF domain R8-IHR": {"biological_target": "PUM1 PUF domain R8-IHR (Homo sapiens, UniProt Q14671 828-1176, N1122I;Y1123H;Q1126R)", "in_short": "as §1"}, "PUM1 PUF domain R4-DHT": {"biological_target": "PUM1 PUF domain R4-DHT (Homo sapiens, UniProt Q14671 828-1176, N971D;Q975T)", "in_short": "as §1"}, "PUM1 PUF domain R5-QQC": {"biological_target": "PUM1 PUF domain R5-QQC (Homo sapiens, UniProt Q14671 828-1176, C1007Q;R1008Q;Q1011C)", "in_short": "as §1"}, "PUM1 PUF domain R5-QHE": {"biological_target": "PUM1 PUF domain R5-QHE (Homo sapiens, UniProt Q14671 828-1176, C1007Q;R1008H;Q1011E)", "in_short": "as §1"}, "PUM1 PUF domain R2-SWG": {"biological_target": "PUM1 PUF domain R2-SWG (Homo sapiens, UniProt Q14671 828-1176, N899S;Y900W;Q903G)", "in_short": "as §1"}, "PUM1 PUF domain R3-RSF": {"biological_target": "PUM1 PUF domain R3-RSF (Homo sapiens, UniProt Q14671 828-1176, C935R;R936S;Q939F)", "in_short": "as §1"}, "PUM1 PUF domain R3-IFA": {"biological_target": "PUM1 PUF domain R3-IFA (Homo sapiens, UniProt Q14671 828-1176, C935I;R936F;Q939A)", "in_short": "as §1"}, "PUM1 PUF domain R7-KSV": {"biological_target": "PUM1 PUF domain R7-KSV (Homo sapiens, UniProt Q14671 828-1176, S1079K;N1080S;E1083V)", "in_short": "as §1"}}}
{"sequence": "GGCUAGAACUAGUGGAUCCCCCGGCGCCCGGCGGCUCGAGCCCGGGUAAGUGUCAAUAGUCUGCAUGCCGCCGGGCGCCAUGCCUGCAGGUCGACUCUAGAAAACAUG", "values": [{"measurement": "binding signal", "setting": "PUM1 PUF domain R5-ISR", "value": "3.12 log2 enrichment (interaction score)"}]}
{"sequence": "GGCUAGAACUAGUGGAUCCCCCGGCGCCCGGCGGCUCGAGCCCGGGUAAGUGUAAAUAGUCUGCAUGCCGCCGGGCGCCAUGCCUGCAGGUCGACUCUAGAAAACAUG", "values": [{"measurement": "binding signal", "setting": "PUM1 PUF domain R5-ISR", "value": "1.4 log2 enrichment (interaction score)"}, {"measurement": "binding signal", "setting": "PUM1 PUF domain R6-FHS", "value": "4.18 log2 enrichment (interaction score)"}, {"measurement": "binding signal", "setting": "PUM1 PUF domain R8-IHR", "value": "3.28 log2 enrichment (interaction score)"}]}
{"sequence": "GGCUAGAACUAGUGGAUCCCCCGGCGCCCGGCGGCUCGAGCCCGGGUAAGUGUACAUAGUCUGCAUGCCGCCGGGCGCCAUGCCUGCAGGUCGACUCUAGAAAACAUG", "values": [{"measurement": "binding signal", "setting": "PUM1 PUF domain R4-DHT", "value": "2.73 log2 enrichment (interaction score)"}]}
{"sequence": "GGCUAGAACUAGUGGAUCCCCCGGCGCCCGGCGGCUCGAGCCCGGGUAAGUGUGAAUAGUCUGCAUGCCGCCGGGCGCCAUGCCUGCAGGUCGACUCUAGAAAACAUG", "values": [{"measurement": "binding signal", "setting": "PUM1 PUF domain R5-QQC", "value": "4.46 log2 enrichment (interaction score)"}, {"measurement": "binding signal", "setting": "PUM1 PUF domain R5-QHE", "value": "3.04 log2 enrichment (interaction score)"}]}
{"sequence": "GGCUAGAACUAGUGGAUCCCCCGGCGCCCGGCGGCUCGAGCCCGGGUAAGUGUAAAAAGUCUGCAUGCCGCCGGGCGCCAUGCCUGCAGGUCGACUCUAGAAAACAUG", "values": [{"measurement": "binding signal", "setting": "PUM1 PUF domain R2-SWG", "value": "3.09 log2 enrichment (interaction score)"}]}
{"sequence": "GGCUAGAACUAGUGGAUCCCCCGGCGCCCGGCGGCUCGAGCCCGGGUAAGUGUAAAGAGUCUGCAUGCCGCCGGGCGCCAUGCCUGCAGGUCGACUCUAGAAAACAUG", "values": [{"measurement": "binding signal", "setting": "PUM1 PUF domain R2-SWG", "value": "1.53 log2 enrichment (interaction score)"}]}
{"sequence": "GGCUAGAACUAGUGGAUCCCCCGGCGCCCGGCGGCUCGAGCCCGGGUAAGUGUAAUUAGUCUGCAUGCCGCCGGGCGCCAUGCCUGCAGGUCGACUCUAGAAAACAUG", "values": [{"measurement": "binding signal", "setting": "PUM1 PUF domain R3-RSF", "value": "3.86 log2 enrichment (interaction score)"}, {"measurement": "binding signal", "setting": "PUM1 PUF domain R3-IFA", "value": "3.87 log2 enrichment (interaction score)"}]}
{"sequence": "GGCUAGAACUAGUGGAUCCCCCGGCGCCCGGCGGCUCGAGCCCGGGUAAGUCUAAAUAGUCUGCAUGCCGCCGGGCGCCAUGCCUGCAGGUCGACUCUAGAAAACAUG", "values": [{"measurement": "binding signal", "setting": "PUM1 PUF domain R7-KSV", "value": "3.22 log2 enrichment (interaction score)"}]}
{"sequence": "GGCUAGAACUAGUGGAUCCCCCGGCGCCCGGCGGCUCGAGCCCGGGUAAGUUUAAAUAGUCUGCAUGCCGCCGGGCGCCAUGCCUGCAGGUCGACUCUAGAAAACAUG", "values": [{"measurement": "binding signal", "setting": "PUM1 PUF domain R7-KSV", "value": "3.22 log2 enrichment (interaction score)"}]}
{"sequence": "GGCUAGAACUAGUGGAUCCCCCGGCGCCCGGCGGCUCGAGCCCGGGUAAGCGUAAAUAGUCUGCAUGCCGCCGGGCGCCAUGCCUGCAGGUCGACUCUAGAAAACAUG", "values": [{"measurement": "binding signal", "setting": "PUM1 PUF domain R8-IHR", "value": "4.48 log2 enrichment (interaction score)"}]}
